# Records with an inconclusive call do not appear. A call without a number means that no potency is given here. Unmarked numbers belong to inactive results. Calls of active or inactive are those of the source. Calls come from the whole dose curve; as a rule, active = well fitted curve in the direction sought with a large enough effect; inconclusive = small, poorly fitted or top-dose-only effect, or another doubt; inactive = no such curve, though single readings can be large; an effect the other way counts as inactive or inconclusive.
# Columns and labels:
# [1] = qHTS for Inhibitors of Plasmodium falciparum (DD2) proliferation (AID 504314)
# How it was run: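 SYBR Green growth assay: 72 h compound exposure of infected red cells (2.5% hematocrit, 0.3% parasitemia), then lysis and overnight dye staining, fluorescence 485/535 nm. Values scaled between DMSO and 0.29 uM artemisinin controls.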
# [2] = qHTS for Inhibitors of Plasmodium falciparum (GB4) proliferation (AID 504315); note: nearly all actives have a fitted effect of over 50% in size
# How it was run: (§1)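 Parasite growth measured as SYBR Green DNA fluorescence (ex 485, em 535 nm) after overnight lysis following 72 h culture at 37 °C, 0.3% parasitemia, 2.5% hematocrit. Values normalized against DMSO and 0.29 uM artemisinin controls, with plate-stack correction.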
# [3] = qHTS for Inhibitors of Plasmodium falciparum (7G8) proliferation (AID 504316); note: nearly all actives have a fitted effect of over 65% in size
# How it was run: as §1
# [4] = qHTS for Inhibitors of Plasmodium falciparum (HB3) proliferation (AID 504318); note: nearly all actives have a fitted effect of over 60% in size
# How it was run: as §1
# [5] = qHTS for Inhibitors of Plasmodium falciparum (CP250) proliferation (AID 504320)
# How it was run: as §1
# Potency is the fitted concentration of half-maximal effect.
SMILES,Potency [1],Potency [2],Potency [3],Potency [4],Potency [5]
COC(=O)C1=C(C(=O)OC)[C@@H]2N(C)c3ccccc3[C@@]23C[C@@H](C(=O)OC)N(S(=O)(=O)c2ccc(C#N)cc2)C3=N1,inactive,inactive,inactive,inactive,inactive
COC(=O)C1=C(C)N(Cc2ccccc2)C(=O)N[C@H]1c1cccc(F)c1,inactive,inactive,inactive,inactive,inactive
CCN1C(=O)NC(c2ccco2)C(C(=O)OC)=C1C (stereo not given),inactive,inactive,inactive,inactive,inactive
C=CCN1c2ccccc2[C@]23C[C@@H](C(=O)OC)N(C(=O)c4ccco4)C2=NC(C(=O)OC)=C(C(=O)OC)[C@H]13,inactive,inactive,inactive,inactive,inactive
COC/C=C/C1=CC2=CC(=O)C(C)(OC(=O)c3cnc4ccccc4n3)C(=O)C2=CN1CCc1ccccn1 (stereo not given),inactive,inactive,inactive,inactive,inactive
COCCN1C(=O)N[C@@H](c2cccc(C(F)(F)F)c2)C(C(=O)OC)=C1C,inactive,inactive,inactive,inactive,inactive
COC/C=C/C1=CC2=CC(=O)C(C)(OC(=O)c3cnc4ccccc4n3)C(=O)C2=CN1c1ccccc1 (stereo not given),inactive,inactive,inactive,inactive,inactive
CCCCC1=CC2=CC(=O)C(C)(OC(=O)CC)C(=O)C2=CN1C1CCCCC1 (stereo not given),inactive,inactive,inactive,inactive,inactive
CCCCC1=CC2=CC(=O)C(C)(OC(=O)CC)C(=O)C2=CN1CCCOC(C)C (stereo not given),inactive,inactive,inactive,inactive,inactive
COC(=O)CCCC1=CC2=CC(=O)C(C)(OC(=O)c3cccs3)C(=O)C2=CN1C(CO)CO (stereo not given),inactive,inactive,inactive,inactive,inactive
COC(=O)C1=C(C(=O)OC)[C@@H]2N(C)c3ccccc3[C@@]23C[C@@H](C(=O)OC)N=C3N1,inactive,inactive,inactive,inactive,inactive
CCOC(=O)NN=C1C[C@@H](O)[C@@H](O)[C@@H]2[C@H]3C(=O)N([C@@H](C)c4ccccc4)C(=O)[C@@H]3CC[C@@H]12,inactive,inactive,inactive,inactive,inactive
CC(C)CON=C1C[C@@H](O)[C@@H](O)[C@@H]2[C@H]3C(=O)N(c4cccc(Oc5ccccc5)c4)C(=O)[C@@H]3CC[C@H]12,inactive,inactive,inactive,inactive,inactive
CCN1C(=O)N[C@@H](c2cccc(C(F)(F)F)c2)[C@H](C(=O)OC)[C@H]1C,inactive,inactive,inactive,inactive,inactive
CCN1C(=O)N[C@@H](c2ccco2)C(C(=O)OC)=C1C,inactive,inactive,inactive,inactive,inactive
FC(F)(F)c1cc(NC(=S)NC23CC4CC(CC(C4)C2)C3)cc(C(F)(F)F)c1,753 nM (active),1070 nM (active),601 nM (active),478 nM (active),849 nM (active)
CCCCc1nc2c(c3c1C[C@H](C)OC3)CN(C(=O)C1CC1)CC2,inactive,inactive,inactive,inactive,inactive
COC(=O)C1=C(C)N(Cc2ccccc2)C(=O)N[C@H]1c1ccco1,inactive,inactive,inactive,inactive,inactive
Cc1ccccc1Nc1oc(-c2ccccc2)nc1-c1ccc(C(F)(F)F)cc1,inactive,inactive,inactive,inactive,inactive
CCOC(=O)CN1C(=O)N[C@@H](CCc2ccccc2)C(C(C)=O)=C1C,inactive,inactive,inactive,inactive,inactive
CCCCc1nc2c(c3c1C[C@H](C)OC3)CN(C(=O)NCc1ccco1)CC2,inactive,inactive,inactive,inactive,inactive
COC(=O)C1=C(C(=O)OC)[C@@H]2N(C)c3ccc(OC)cc3[C@@]23C[C@@H](C(=O)OC)N=C3N1,inactive,inactive,inactive,inactive,inactive
CCOC(=O)C=CCCCC=CC(=O)c1ccccc1,inactive,inactive,inactive,inactive,inactive
CCC(=O)OC1(C)C(=O)C=C2C=C(CCCCNC(=O)OC(C)(C)C)OC=C2C1=O (stereo not given),inactive,inactive,inactive,inactive,inactive
CCOC(=O)CN1C(=O)NC(c2cccc(C(F)(F)F)c2)C(C(C)=O)=C1C (stereo not given),inactive,inactive,inactive,inactive,inactive
CCCCC1=CC2=CC(=O)C(C)(OC(=O)CC)C(=O)C2=CN1Cc1ccco1 (stereo not given),inactive,inactive,inactive,inactive,inactive
COC(=O)C1=C(C(=O)OC)[C@@H]2Nc3ccccc3[C@@]23C[C@@H](C(=O)OC)N(C(=O)NC2CCCC2)C3=N1,inactive,inactive,inactive,inactive,inactive

# Reference: PubChem BioAssay (NCATS)
